{"source": "PubChem BioAssay AID1321", "about": "(The Scripps Research Institute Molecular Screening Center, 2008)", "note": "Out of some 220,000 compounds screened, about 2,600 (1.2%) were called active. This is one part of a sample in which actives are shown more often than they occur. Values without a mark were called inactive.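 The calls were made as follows: active = activation above the mean of all tested compounds plus 3 SD, set per screening run (cut at about 8.8% in these data); inactive = the rest.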", "data": [{"molecular_target": "Wee1-like protein kinase (Homo sapiens) (UniProt P30291)", "assay": "Wee1 degradation inhibitors, primary screen, cell-based, HeLa, Wee1K328M-luciferase, luminescence (AID 1321);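 also: cells exposed to compound for 20 h before luminescence read; 0% = DMSO alone and 100% = MG132 at 30 µM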", "conditions": "HeLa Luc-Wee1K328M stability, at 5 µM, hits give high values, 100% = proteasome inhibitor MG132 effect", "values": [{"smiles": "O=C(N/N=C/c1cccc([N+](=O)[O-])c1)c1ccncc1", "reporter increase": "2.44%"}, {"smiles": "O=C(CN1CCSCC1)N/N=C/c1ccc(Cl)cc1", "reporter increase": "2.89%"}, {"smiles": "O=C(CNC(=O)c1cc2c(s1)CCC2)Nc1ccccc1Br", "reporter increase": "5.95%"}, {"smiles": "COc1ccc(NC(=S)Nc2ccccc2Cl)cn1", "reporter increase": "4.13%"}, {"smiles": "COc1cccc(-n2c(=S)[nH]c3c(oc4ccccc43)c2=O)c1", "reporter increase": "5.9%"}, {"smiles": "Cc1ccc(NC(=O)CC(=O)Nc2ccc(C)cc2)cc1", "reporter increase": "1.54%"}, {"smiles": "O=C1CC(Cc2ccc(Cl)cc2)C(=O)N1c1cc(Cl)ccn1", "note": "(stereo not given)", "reporter increase": "2.19%"}, {"smiles": "CCOc1ccc(OCC)c(NC(=O)C2CCN(S(=O)(=O)c3c(C)noc3C)CC2)c1", "reporter increase": "11.6% (active)"}, {"smiles": "CCCS(=O)(=O)N1CCCC(C(=O)N2CCN(c3ccccc3)CC2)C1", "note": "(stereo not given)", "reporter increase": "-1.94%"}, {"smiles": "Cc1cc(Nc2ccc(N3CCOCC3)cc2)c2cccc(C)c2n1", "reporter increase": "1.6%"}, {"smiles": "S=C(NNC(=S)NC1CC2CCC1C2)NC1CC2C=CC1C2", "note": "(stereo not given)", "reporter increase": "-2.51%"}, {"smiles": "Cc1ccc(Cc2cnc(NC(=O)/C(C#N)=C/c3ccc(-c4cccc([N+](=O)[O-])c4)o3)s2)cc1", "reporter increase": "-0.97%"}, {"smiles": "CCCCCC(=O)Nc1ccc2oc(-c3ccncc3)nc2c1", "reporter increase": "-0.09%"}, {"smiles": "CCOC(=O)[C@H]1CCC[C@@H](NS(=O)(=O)c2ccc(NC(C)=O)cc2)C1", "reporter increase": "0.32%"}, {"smiles": "CCn1c(SCC(=O)c2ccc3ccccc3c2)nnc1-c1cccs1", "reporter increase": "4.66%"}, {"smiles": "O=C(CSc1nnnn1-c1ccc(O)cc1)c1ccc(F)cc1", "reporter increase": "-3.92%"}, {"smiles": "CCOc1ccc(N2C(=O)CC(N(O)c3ccccc3)C2=O)cc1", "note": "(stereo not given)", "reporter increase": "7.01%"}, {"smiles": "c1csc(-c2nnc(COc3ncnc4sccc34)o2)c1", "reporter increase": "1.62%"}, {"smiles": "Cn1c(SCC(=O)Nc2ccc(Cl)cc2)nc(O)cc1=O", "reporter increase": "-2.26%"}, {"smiles": "Nc1c(C(=O)NCc2ccccc2)sc2nc3c(cc12)C(=O)CCC3", "reporter increase": "2.8%"}, {"smiles": "COc1ccccc1NC(=O)c1ccc(C)s1", "reporter increase": "-0.54%"}, {"smiles": "CN(C)N=Nc1ccc2nc[nH]c2c1", "reporter increase": "2.5%"}, {"smiles": "c1ccc(Nc2nc(-c3ccncc3)cs2)nc1", "reporter increase": "11.1% (active)"}, {"smiles": "Cc1ccc(NC(=O)OCc2cncs2)cc1", "reporter increase": "2.2%"}, {"smiles": "COc1c(C=O)c(CCN(C)C(=O)c2ccc(F)cc2)cc2c1OCO2", "reporter increase": "0.06%"}, {"smiles": "CCCNC(=O)NCc1ccc(N2CCCC2=O)cc1", "reporter increase": "10.3% (active)"}, {"smiles": "COc1cc(OC)cc(/C(N)=N/O)c1", "reporter increase": "5.93%"}, {"smiles": "CC(C)c1ccc(NC(=S)NC2CC3C=CC2C3)cc1", "note": "(stereo not given)", "reporter increase": "18.5% (active)"}, {"smiles": "CCCC(=O)N(CCc1ccccc1)Cc1nc2ccccc2c(=O)[nH]1", "reporter increase": "-2.77%"}, {"smiles": "CC(C)CNC(=O)CC(NCC(C)C)C(=O)O", "note": "(stereo not given)", "reporter increase": "-0.85%"}, {"smiles": "CCC1=NN2C(=N)/C(=C/c3cc(C)n(-c4ccccc4)c3C)C(=O)N=C2S1", "reporter increase": "4.73%"}, {"smiles": "COc1ccc2nc(Nc3nc4cc5c(cc4s3)OCCO5)sc2c1", "reporter increase": "0.78%"}, {"smiles": "Cn1cc(S(=O)(=O)NC(c2ccccc2)c2ccccc2)c(=O)n(C)c1=O", "reporter increase": "-2.84%"}, {"smiles": "C=CCN(C(=O)Nc1ccc2c(c1)nc(C)n2C)c1ccccc1", "reporter increase": "-1.11%"}, {"smiles": "CCOc1cc2[nH]c(=S)n(Cc3ccc(C(=O)NCCOC)cc3)c(=O)c2cc1OCC", "reporter increase": "-1.62%"}, {"smiles": "Cc1ccccc1N(C(=O)Cc1cccs1)C(C(=O)NC1CCCCC1)c1cn(C)nc1C", "note": "(stereo not given)", "reporter increase": "12.1% (active)"}, {"smiles": "Cc1cc(=O)oc2cc(OCCC[n+]3ccccc3)ccc12", "reporter increase": "-1.76%"}, {"smiles": "O=C(/C=C/c1ccccc1Cl)Nc1ccc(S(=O)(=O)Nc2ncccn2)cc1", "reporter increase": "-1.98%"}, {"smiles": "COc1ccc(C(C)=O)cc1COc1ccc(Cl)c(C)c1", "reporter increase": "1.76%"}, {"smiles": "Cc1ccc(C(=O)OC(C)CN2CCOCC2)cc1", "note": "(stereo not given)", "reporter increase": "2.34%"}, {"smiles": "Cc1ccc(C(=O)NCC(=O)OCC(=O)Nc2cccc(S(=O)(=O)N3CCCC3)c2)cc1C", "reporter increase": "0.09%"}, {"smiles": "CCOC(=O)c1ccc(NC(=O)C2CC(=O)Nc3nc4ccccc4n32)cc1", "note": "(stereo not given)", "reporter increase": "-0.26%"}, {"smiles": "C=CCn1c(-c2ccc3[nH]c(C)c(C)c3c2)n[nH]c1=S", "reporter increase": "-4.16%"}, {"smiles": "C#CCNc1ccc(C(=O)OCC)cc1", "reporter increase": "-0.22%"}, {"smiles": "COc1ccc(NC(=O)CCN2C(=O)/C(=C/c3ccc4c(c3)OCO4)SC2=S)cc1", "reporter increase": "0.36%"}, {"smiles": "CC1CC(NC(=O)/C(C#N)=C/c2ccc[nH]2)CC(C)(C)C1", "note": "(stereo not given)", "reporter increase": "1.3%"}, {"smiles": "O=S(=O)(NCc1ccccn1)c1ccc(F)cc1", "reporter increase": "-3.61%"}, {"smiles": "OC(c1ccccc1)C(CN1CCOCC1)c1ccccc1", "note": "(stereo not given)", "reporter increase": "0.23%"}, {"smiles": "COc1ccccc1N1CCN(C(=O)CSc2ncnc3c2cnn3-c2ccc(C)c(C)c2)CC1", "reporter increase": "3.89%"}, {"smiles": "CSc1nnc(-c2ccc(C(F)(F)F)cn2)o1", "reporter increase": "-1.5%"}, {"smiles": "Cc1nc(-c2ccccc2)sc1-c1nnc(C2CC2)o1", "reporter increase": "-1.78%"}, {"smiles": "Nc1nc(O)c(CC(=O)O)s1", "reporter increase": "-1.29%"}, {"smiles": "COc1ccc(OCC(=O)OCC(=O)Nc2ccc(S(=O)(=O)N3CCCCC3)cc2)cc1", "reporter increase": "-0.17%"}, {"smiles": "COc1ccccc1Nc1nc(N)nc(CSC(=S)N2CCOCC2)n1", "reporter increase": "-0.95%"}, {"smiles": "Cc1ccc(N=C2NC(=O)c3cccc([N+](=O)[O-])c32)cc1", "reporter increase": "8.82% (active)"}, {"smiles": "CN1CCN(C(=O)CCc2nc(-c3ccc(Cl)cc3)no2)CC1", "reporter increase": "2.75%"}, {"smiles": "COC(=O)c1cccc([N+](=O)[O-])c1CS(=O)(=O)c1ccc(C)cc1", "reporter increase": "1.24%"}, {"smiles": "O=C(/C=C/Nc1ccc(S(=O)(=O)Nc2cnc3ccccc3n2)cc1)c1cccnc1", "reporter increase": "-0.5%"}, {"smiles": "COc1ccc(C(=O)N/N=C2\\CCS(=O)(=O)c3ccc(F)cc32)cc1OC", "reporter increase": "0.62%"}, {"smiles": "Cn1c(NC(=O)c2ccc3c(c2)OCO3)cc(=O)n(C)c1=O", "reporter increase": "-1.07%"}, {"smiles": "CCn1c(C(C)C)n[nH]c1=S", "reporter increase": "18.6% (active)"}, {"smiles": "COc1ccc(O)c(C(=O)c2cnc3c(c2)c(-c2ccc(F)cc2)c(C#N)c(=O)n3C)c1", "reporter increase": "9.71% (active)"}, {"smiles": "Cc1nc2sc3c(c2c(=O)n1NC(=O)CCl)CCCC3", "reporter increase": "1.1%"}, {"smiles": "O=C(NCc1ccccn1)Nc1ccc(F)cc1", "reporter increase": "3.54%"}, {"smiles": "Cc1nnc(SCC(=O)N2CCc3ccccc32)n1-c1ccccc1", "reporter increase": "4.42%"}, {"smiles": "Cc1cccc(OCC(=O)Nc2ccccc2F)c1", "reporter increase": "12.9% (active)"}, {"smiles": "Cc1ccccc1OCC(=O)Nc1ccc(N2CCN(C(=O)C(C)C)CC2)c(Cl)c1", "reporter increase": "-0.59%"}, {"smiles": "CCN(CC)CCNC(=O)c1ccc(NC(=O)c2c(F)cccc2Cl)cc1", "reporter increase": "1.18%"}, {"smiles": "Cn1c2ccccc2c2cc(/C=C(\\NC(=O)c3ccccc3)C(=O)NCC(=O)O)ccc21", "reporter increase": "-0.33%"}, {"smiles": "CC(=O)Nc1ccc(-c2csc(NC(=O)Nc3ccccc3)n2)cc1", "reporter increase": "16.9% (active)"}, {"smiles": "COc1ccccc1-n1c(-c2cc(-c3ccco3)[nH]n2)n[nH]c1=S", "reporter increase": "2.11%"}, {"smiles": "COc1ccc(CCN2C(=O)C3CC=C(C)CC3C2=O)cc1OC", "note": "(stereo not given)", "reporter increase": "5.14%"}, {"smiles": "CCN(CC)C(=O)c1sc2nc(-c3ccccc3)ccc2c1N", "reporter increase": "15.4% (active)"}, {"smiles": "NC(=O)NC(=O)CSc1nc2cc([N+](=O)[O-])ccc2n1-c1cccc(C(F)(F)F)c1", "reporter increase": "0.4%"}, {"smiles": "O=S(=O)(NCc1cccnc1)c1ccc(Br)s1", "reporter increase": "3.49%"}, {"smiles": "Cc1ccc(NC(=O)CCN2CCc3ccccc3C2)cc1", "reporter increase": "0.24%"}, {"smiles": "O=C(NNS(=O)(=O)Cc1ccccc1)c1ccc([N+](=O)[O-])cc1", "reporter increase": "-1.88%"}, {"smiles": "COc1ccccc1N1CCN(c2ccc([N+](=O)[O-])nc2)CC1", "reporter increase": "12.9% (active)"}, {"smiles": "O=C(Nc1ccc(F)cc1)c1cc2c(s1)CCCC2", "reporter increase": "16.5% (active)"}, {"smiles": "CN(Cc1nc(-c2cnccn2)no1)Cc1n[nH]c2c1CCCCC2", "reporter increase": "-0.67%"}, {"smiles": "O=C(Cn1ncc(N2CCCC2)c(Br)c1=O)c1ccc(Cl)cc1", "reporter increase": "9.08% (active)"}, {"smiles": "Cc1cccc(NC(=O)Nc2ccc3c(c2)OCO3)n1", "reporter increase": "5.09%"}, {"smiles": "Cn1c(=O)n(C)c2cc(NS(=O)(=O)c3ccc(F)cc3)ccc21", "reporter increase": "12.5% (active)"}, {"smiles": "CC(=O)c1cccc(CN2CCC(CO)(Cc3ccccc3)CC2)c1", "reporter increase": "-2.2%"}, {"smiles": "O=C(CSc1nnc(-c2cccs2)n1-c1ccccc1)N1CCN(C(=O)c2ccco2)CC1", "reporter increase": "-2.17%"}, {"smiles": "CS(=O)(=O)N1CCC(C(=O)N2CCN(c3ccccc3)CC2)CC1", "reporter increase": "11.4% (active)"}, {"smiles": "O=C(Nc1cccc2ncccc12)c1ccc(-c2ccc(Cl)cc2Cl)o1", "reporter increase": "7.64%"}, {"smiles": "O=C(CC1CCCCC1)NCc1ccco1", "reporter increase": "0.37%"}, {"smiles": "CN(C)S(=O)(=O)N1CCN(c2ccc([N+](=O)[O-])cc2)CC1", "reporter increase": "6.3%"}, {"smiles": "c1ccc(-n2cccc2)c(N2CCCCC2)c1", "reporter increase": "3.42%"}, {"smiles": "Cc1ccc(COc2ccc(/C=N/NC(=O)CN3CCCCC3)cc2)cc1", "reporter increase": "22.3% (active)"}, {"smiles": "COc1ccc(Br)cc1/C=N/NC(=O)c1cccc(S(=O)(=O)N2CCOCC2)c1", "reporter increase": "8.21%"}, {"smiles": "O=C(CNCc1ccco1)Nc1cc(S(=O)(=O)N2CCOCC2)ccc1N1CCCC1", "reporter increase": "-2.01%"}, {"smiles": "COc1ccc(-c2noc(CSc3ccc(C)cc3)n2)cc1", "reporter increase": "13.7% (active)"}, {"smiles": "CCCCOC(=O)c1ccc(NC(c2ccc(C)cc2)P(=O)(OC)OC)cc1", "note": "(stereo not given)", "reporter increase": "8.49%"}, {"smiles": "COCCCNC(=O)c1c(F)c(F)c(F)c(F)c1F", "reporter increase": "9.02% (active)"}, {"smiles": "O=C(COc1ccccc1Cl)Nc1ccc(C(=O)c2ccc(C(=O)O)cc2)cc1", "reporter increase": "-1.08%"}, {"smiles": "CCn1c2ccccc2c2cc(NC(=O)COC(=O)c3ccccc3Br)ccc21", "reporter increase": "1.86%"}, {"smiles": "CCOC(=O)c1c(/N=C/C2C(=O)CC(C)(C)CC2=O)sc(C)c1C", "reporter increase": "12.6% (active)"}, {"smiles": "OCCN1CCN(C(=S)c2ccc(-c3ccccc3)cc2)CC1", "reporter increase": "-3.59%"}]}]}
